Test results published in PubChem BioAssay.
Calls of active or inactive are those of the source.

Experiments:
[1] = small molecules captured by biotinylated probe aFSTL3 – biochemical, small-molecule microarray, fluorescence 635/667, stem cell growth factor project, primary screen (AID 1064); conditions: higher = more signal;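 note: measures binding of the biotinylated anti-FSTL3 antibody to printed compounds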
[2] = binders from COS7 lysate, DM2A8 probe, primary screen, torsin A project, cell lysate, small-molecule microarray, fluorescence 635/667 (AID 1065); conditions: higher = more signal, COS7 lysate expressing mutant human TOR1A
[3] = small molecules captured by biotinylated probe aFGF2 – biochemical, small-molecule microarray, fluorescence 635/667, stem cell growth factor project, primary screen (AID 1067); conditions: higher = more signal;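 note: measures binding of biotinylated aFGF2 protein to printed compounds on slides; z-score merges feature fluorescence and signal-to-noise across triplicate slides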
[4] = small molecules captured by biotinylated probe aFGF10 – biochemical, small-molecule microarray, fluorescence 635/667, stem cell growth factor project, primary screen (AID 1071); conditions: higher = more signal;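 note: score merges 667 nm spot intensity and signal to noise from triplicate slides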
[5] = molecular target: Neurogenic locus notch homolog protein 2 (Homo sapiens) (UniProt Q04721); test: small molecules binding Notch2 protein – biochemical, small-molecule microarray, 635 nm fluorescence, stem cell growth factors, primary screen (AID 1073); conditions: higher = more signal
[6] = molecular target: Pro-neuregulin-1, membrane-bound isoform (Homo sapiens) (UniProt Q02297); test: small molecules binding neuregulin-1 protein – biochemical, small-molecule microarray, fluorescence 635/667, psychiatric disease protein project, primary screen (AID 1075); conditions: NRG1 binding, 635 nm fluorescence, higher = more signal;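 note: score combines 667 nm spot fluorescence with signal to noise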
[7] = tested on: Neuregulin-1 EGF-like domain; test: small molecules binding NRG1 EGF domain – biochemical, small-molecule microarray, 635 nm fluorescence, primary screen (AID 1081); conditions: higher = more signal;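 note: binding of the protein to compounds printed on small-molecule microarray slides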
[8] = FRG1 expression reporter modulators in myotubes – cell-based, C2C12 myotubes, firefly/Renilla luciferase, luminescence, FRG1 inhibition for FSHD, primary screen (AID 1084); conditions: FRG1 promoter luciferase, higher = more signal, called active from +8 up or from −8 down
[9] = small molecules captured by biotinylated probe aFST – biochemical, small-molecule microarray, fluorescence 635/667, stem cell growth factor project, primary screen (AID 1086); conditions: higher = more signal;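 note: score merges 667 nm fluorescence with signal-to-noise of each printed compound spot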
[10] = binders of probe aHhip on microarray, primary screen, stem cell growth factor project, biochemical, small-molecule microarray, fluorescence 635/667 (AID 1087); conditions: higher = more signal;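 note: score merges spot fluorescence at 667nm with spot signal to noise ratio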

Chain of Pro-neuregulin-1, membrane-bound isoform (Homo sapiens) (Q02297 whole entry, looked up, the tested form may be a part, canonical isoform): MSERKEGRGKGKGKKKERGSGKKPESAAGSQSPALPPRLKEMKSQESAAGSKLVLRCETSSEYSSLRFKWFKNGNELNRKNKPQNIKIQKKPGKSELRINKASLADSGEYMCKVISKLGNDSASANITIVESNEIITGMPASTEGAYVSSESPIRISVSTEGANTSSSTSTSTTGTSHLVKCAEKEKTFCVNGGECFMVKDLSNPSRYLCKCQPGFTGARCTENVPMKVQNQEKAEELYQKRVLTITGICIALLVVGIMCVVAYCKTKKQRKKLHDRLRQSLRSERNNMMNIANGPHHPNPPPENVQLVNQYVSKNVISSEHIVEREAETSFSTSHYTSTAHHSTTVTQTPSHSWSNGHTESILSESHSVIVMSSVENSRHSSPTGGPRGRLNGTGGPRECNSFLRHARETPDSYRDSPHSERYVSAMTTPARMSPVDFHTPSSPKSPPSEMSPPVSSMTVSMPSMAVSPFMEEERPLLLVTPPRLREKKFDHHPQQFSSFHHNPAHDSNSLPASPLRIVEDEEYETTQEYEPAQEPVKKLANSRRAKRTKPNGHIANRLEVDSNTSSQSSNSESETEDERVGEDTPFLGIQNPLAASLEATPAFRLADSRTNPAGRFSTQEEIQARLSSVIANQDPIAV
Chain of Neurogenic locus notch homolog protein 2 (Homo sapiens) (Q04721 whole entry, looked up, canonical isoform): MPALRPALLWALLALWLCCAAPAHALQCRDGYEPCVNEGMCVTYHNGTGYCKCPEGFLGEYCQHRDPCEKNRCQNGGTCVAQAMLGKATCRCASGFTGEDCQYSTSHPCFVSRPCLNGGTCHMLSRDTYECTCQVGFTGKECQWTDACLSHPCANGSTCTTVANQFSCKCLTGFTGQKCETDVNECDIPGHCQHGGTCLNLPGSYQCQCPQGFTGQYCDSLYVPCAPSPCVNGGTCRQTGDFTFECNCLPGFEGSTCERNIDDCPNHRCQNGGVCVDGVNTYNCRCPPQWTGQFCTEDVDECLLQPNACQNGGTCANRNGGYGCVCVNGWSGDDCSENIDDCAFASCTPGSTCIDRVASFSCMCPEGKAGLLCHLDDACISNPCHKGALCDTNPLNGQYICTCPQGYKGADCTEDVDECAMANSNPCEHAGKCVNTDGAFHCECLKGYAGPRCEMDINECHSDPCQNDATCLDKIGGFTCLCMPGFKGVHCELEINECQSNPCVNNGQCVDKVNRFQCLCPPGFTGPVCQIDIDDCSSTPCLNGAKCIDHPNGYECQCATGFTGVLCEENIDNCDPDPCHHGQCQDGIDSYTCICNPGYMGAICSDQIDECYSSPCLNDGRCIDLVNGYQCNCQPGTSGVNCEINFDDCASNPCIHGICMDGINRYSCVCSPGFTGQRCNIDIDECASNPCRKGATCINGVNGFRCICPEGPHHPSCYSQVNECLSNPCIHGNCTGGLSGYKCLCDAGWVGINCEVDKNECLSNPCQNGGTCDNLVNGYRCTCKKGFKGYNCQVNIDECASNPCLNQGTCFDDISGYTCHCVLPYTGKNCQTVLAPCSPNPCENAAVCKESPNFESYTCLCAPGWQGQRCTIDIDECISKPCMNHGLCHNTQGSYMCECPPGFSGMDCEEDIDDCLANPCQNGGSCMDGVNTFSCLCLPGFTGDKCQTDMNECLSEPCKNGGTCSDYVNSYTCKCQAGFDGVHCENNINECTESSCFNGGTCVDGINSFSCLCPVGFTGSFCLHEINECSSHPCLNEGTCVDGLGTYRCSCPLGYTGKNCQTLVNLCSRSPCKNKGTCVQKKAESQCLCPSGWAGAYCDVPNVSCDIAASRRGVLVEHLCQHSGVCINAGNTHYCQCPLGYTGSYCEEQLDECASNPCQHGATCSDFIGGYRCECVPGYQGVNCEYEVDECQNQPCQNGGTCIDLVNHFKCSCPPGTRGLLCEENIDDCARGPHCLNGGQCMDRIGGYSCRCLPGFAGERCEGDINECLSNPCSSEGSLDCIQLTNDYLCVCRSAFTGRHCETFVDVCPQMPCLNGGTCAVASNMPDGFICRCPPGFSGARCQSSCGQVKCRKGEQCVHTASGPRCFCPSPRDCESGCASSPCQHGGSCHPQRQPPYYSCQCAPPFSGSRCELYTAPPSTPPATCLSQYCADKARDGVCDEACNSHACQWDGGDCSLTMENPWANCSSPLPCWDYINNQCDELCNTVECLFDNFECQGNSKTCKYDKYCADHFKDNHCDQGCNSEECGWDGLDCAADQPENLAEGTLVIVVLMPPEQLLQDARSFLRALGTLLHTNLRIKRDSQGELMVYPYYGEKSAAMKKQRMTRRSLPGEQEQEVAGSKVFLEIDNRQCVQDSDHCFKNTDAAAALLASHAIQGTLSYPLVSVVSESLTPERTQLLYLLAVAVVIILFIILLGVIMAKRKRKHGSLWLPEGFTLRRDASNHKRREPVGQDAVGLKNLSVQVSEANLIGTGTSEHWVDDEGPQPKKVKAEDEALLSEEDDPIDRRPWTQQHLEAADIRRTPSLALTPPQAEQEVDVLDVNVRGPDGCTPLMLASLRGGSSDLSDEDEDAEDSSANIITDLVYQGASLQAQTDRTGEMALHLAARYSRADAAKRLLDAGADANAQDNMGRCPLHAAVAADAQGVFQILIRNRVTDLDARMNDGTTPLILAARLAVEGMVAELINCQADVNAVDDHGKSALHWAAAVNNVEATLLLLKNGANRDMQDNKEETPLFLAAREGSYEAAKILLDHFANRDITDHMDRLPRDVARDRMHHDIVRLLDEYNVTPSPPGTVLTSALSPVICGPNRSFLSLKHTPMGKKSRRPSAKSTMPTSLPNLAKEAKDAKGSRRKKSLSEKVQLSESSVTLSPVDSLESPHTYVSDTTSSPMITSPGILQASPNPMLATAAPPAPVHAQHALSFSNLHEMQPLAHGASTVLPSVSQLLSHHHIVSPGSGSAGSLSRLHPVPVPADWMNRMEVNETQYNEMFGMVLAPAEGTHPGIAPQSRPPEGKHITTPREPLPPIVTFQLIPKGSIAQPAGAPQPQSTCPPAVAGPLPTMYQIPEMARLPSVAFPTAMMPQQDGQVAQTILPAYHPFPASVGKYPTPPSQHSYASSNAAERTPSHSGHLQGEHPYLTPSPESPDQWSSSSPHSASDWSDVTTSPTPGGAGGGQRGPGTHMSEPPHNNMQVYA

CO[C@H]1COC(=O)[C@@H]2CCCN2C(=O)CC=C[C@@H](C)[C@H](OC)COC(=O)CC=C[C@@H]1C
composite z-score [1]: -0.57
composite z-score [2]: 1.62
composite z-score [3]: -0.163
composite z-score [4]: -0.0218
composite z-score [5]: -0.256
composite z-score [6]: -0.796
composite z-score [7]: 0.659
z-score [8]: -1.1 (inactive)
composite z-score [9]: 0.152
composite z-score [10]: 0.176

Cc1ccc(F)cc1S(=O)(=O)N[C@@H]1CCN(Cc2ccc(CC(C)C)cc2)C1
composite z-score [1]: -0.433
composite z-score [2]: 0.172
composite z-score [3]: -0.214
composite z-score [4]: -0.613
composite z-score [5]: -0.613
composite z-score [6]: -0.0721
composite z-score [7]: -0.197
z-score [8]: -1.06 (inactive)
composite z-score [9]: -0.493
composite z-score [10]: -0.249

COC(=O)CC=C[C@@H](C)[C@@H](C=NO[C@@H](C)c1cc(-c2c(C)cc(C)cc2C)no1)OC
composite z-score [1]: 1.46
composite z-score [2]: -1.99
composite z-score [3]: -0.159
composite z-score [4]: -0.806
composite z-score [5]: -1.69
composite z-score [6]: -0.674
composite z-score [7]: -0.714
z-score [8]: 0.8 (inactive)
composite z-score [9]: -0.358
composite z-score [10]: -0.0672

O=C1[C@H]2[C@H]3[C@H](O)[C@H](O)CC(=NOCc4ccccc4)[C@@H]3CC[C@H]2C(=O)N1Cc1ccccc1
composite z-score [1]: -0.226
composite z-score [2]: 0.304
composite z-score [3]: -0.125
composite z-score [4]: 0.264
composite z-score [5]: 0.758
composite z-score [6]: -0.0975
composite z-score [7]: 0.272
z-score [8]: 0.341 (inactive)
composite z-score [9]: 0.281
composite z-score [10]: -0.0672

CC(=O)C[C@H](O)[C@@H](NC(=O)OC(C)(C)C)C(C)C
composite z-score [1]: -0.475
composite z-score [2]: -0.627
composite z-score [3]: -0.129
composite z-score [4]: -0.328
composite z-score [5]: -0.453
composite z-score [6]: -0.759
composite z-score [7]: -0.996
z-score [8]: 0.178 (inactive)
composite z-score [9]: -0.126
composite z-score [10]: -0.0668

CCCCCCc1nc(CCCc2cc3c(c(CCCCCC)n2)[Si](C(C)C)(C(C)C)O[C@H]3c2ccccc2)cc2c1[Si](C(C)C)(C(C)C)O[C@H]2c1ccccc1
composite z-score [1]: -0.342
composite z-score [2]: -0.244
composite z-score [3]: -0.109
composite z-score [4]: -0.217
composite z-score [5]: -0.253
composite z-score [6]: -0.47
composite z-score [7]: -0.744
z-score [8]: -0.364 (inactive)
composite z-score [9]: 0.163
composite z-score [10]: -0.277

CCOC(=O)NN=C1C[C@@H](O)[C@@H](O)[C@@H]2[C@@H]3C(=O)N(C4CCCCC4)C(=O)[C@@H]3CC[C@@H]12
composite z-score [1]: -0.236
composite z-score [2]: 0.584
composite z-score [3]: -0.194
composite z-score [4]: 0.469
composite z-score [5]: 0.489
composite z-score [6]: -0.123
composite z-score [7]: -0.424
z-score [8]: -0.371 (inactive)
composite z-score [9]: 0.554
composite z-score [10]: -0.132

CC(C)(C)N1C(=O)[C@H]2[C@H]3[C@H](O)[C@H](O)CC(=NOCc4ccccc4)[C@@H]3CC[C@H]2C1=O
composite z-score [1]: -0.0757
composite z-score [2]: 0.581
composite z-score [3]: -0.0963
composite z-score [4]: 0.805
composite z-score [5]: 1.49
composite z-score [6]: 0.583
composite z-score [7]: 1.13
z-score [8]: -1.4 (inactive)
composite z-score [9]: 0.503
composite z-score [10]: -0.15

CC(C)=NOCc1cccc(-c2cc(-c3ccccc3)no2)c1
composite z-score [1]: -0.575
composite z-score [2]: 0.221
composite z-score [3]: -0.0767
composite z-score [4]: 0.717
composite z-score [5]: 0.0486
composite z-score [6]: 0.205
composite z-score [7]: 0.345
z-score [8]: 0.603 (inactive)
composite z-score [9]: 0.376
composite z-score [10]: 0.0024

CCOC(=O)C[C@H]1[C@H](OC(=O)c2ccc(C(=O)c3ccccc3)cc2)[C@@H](NC(=O)c2ccc(-c3ccccc3)cc2)c2cc(OCCCO)ccc2N1C(=O)c1ccc2ccccc2n1
composite z-score [1]: -0.378
composite z-score [2]: 0.292
composite z-score [3]: -0.0685
composite z-score [4]: 0.773
composite z-score [5]: 0.643
composite z-score [6]: 0.5
composite z-score [7]: 0.927
z-score [8]: 0.0728 (inactive)
composite z-score [9]: 0.465
composite z-score [10]: -0.193

CC(C)NC(=O)[C@@H]1c2ccccc2C(=O)N(CC23CC4CC(CC(C4)C2)C3)[C@H]1c1ccc(CO)cc1
composite z-score [1]: -0.438
composite z-score [2]: -0.0125
composite z-score [3]: -0.0277
composite z-score [4]: 0.0767
composite z-score [5]: 1.38
composite z-score [6]: 0.93
composite z-score [7]: 1.27
z-score [8]: -3.34 (inactive)
composite z-score [9]: 0.839
composite z-score [10]: -0.434

O=C1[C@H]2[C@H]3[C@H](O)[C@H](O)CC(=NOC[C@@H](O)COCc4ccco4)[C@H]3CC[C@H]2C(=O)N1Cc1ccc2c(c1)OCO2
composite z-score [1]: -0.707
composite z-score [2]: 1.73
composite z-score [3]: -0.204
composite z-score [4]: -0.143
composite z-score [5]: -0.282
composite z-score [6]: -0.621
composite z-score [7]: 0.561
z-score [8]: 0.316 (inactive)
composite z-score [9]: -0.3
composite z-score [10]: -0.44

COc1ccc(O[C@H]2C=C[C@@H](c3ccccc3)O[C@@H]2COC(=O)CCC(C)=NOC[C@@H](C)[C@H](OCc2ccccc2)C(C)C)cc1
composite z-score [1]: -0.404
composite z-score [2]: -0.48
composite z-score [3]: -0.171
composite z-score [4]: -0.14
composite z-score [5]: -1.1
composite z-score [6]: -1.09
composite z-score [7]: -1.02
z-score [8]: 0.696 (inactive)
composite z-score [9]: -0.504
composite z-score [10]: -0.184

Cc1ccc(C2CC=C(C(=O)O)CN2S(=O)(=O)c2ccc(C)cc2)cc1 (stereo not given)
composite z-score [1]: 0.004
composite z-score [2]: 0.157
composite z-score [3]: -0.0258
composite z-score [4]: 0.0852
composite z-score [5]: 0.677
composite z-score [6]: 1.97
composite z-score [7]: 0.937
z-score [8]: -2.06 (inactive)
composite z-score [9]: 0.374
composite z-score [10]: 0.0749

C[C@@H](c1ccccc1)N1C(=O)[C@H]2[C@H]3[C@H](O)C=CC(=O)[C@@H]3CC[C@H]2C1=O
composite z-score [1]: -0.663
composite z-score [2]: 0.0994
composite z-score [3]: -0.218
composite z-score [4]: 0.277
composite z-score [5]: 0.348
composite z-score [6]: 0.185
composite z-score [7]: 0.609
z-score [8]: -0.608 (inactive)
composite z-score [9]: 0.123
composite z-score [10]: -0.0738

O=C1[C@H]2[C@H]3[C@H](O)[C@H](O)CC(=NOC[C@@H](O)COCc4ccco4)[C@H]3CC[C@H]2C(=O)N1C1CCCCC1
composite z-score [1]: -0.749
composite z-score [2]: 2.19
composite z-score [3]: -0.254
composite z-score [4]: -0.39
composite z-score [5]: -0.24
composite z-score [6]: -0.394
composite z-score [7]: 0.403
z-score [8]: -0.784 (inactive)
composite z-score [9]: 0.101
composite z-score [10]: -0.156

C=C(COC)/C(=C/C[C@H](OC(=O)c1ccncc1)c1ccc(CO)o1)c1cc(C(=O)OC)ccc1OC
composite z-score [1]: -0.393
composite z-score [2]: 0.649
composite z-score [3]: 0.0026
composite z-score [4]: 0.905
composite z-score [5]: 0.614
composite z-score [6]: 0.407
composite z-score [7]: 0.716
z-score [8]: 0.0676 (inactive)
composite z-score [9]: 0.404
composite z-score [10]: -0.123
